Assay results from ChEMBL document CHEMBL1961873, “Compounds: GSK PKIS; Assays: Nanosyn kinase panel” (2012).

Columns and labels:
[1] = biological target: T1, Ephrin type-B receptor 2 (Homo sapiens) (UniProt P29323); conditions: at 1 µM
T1 sequence (whole entry): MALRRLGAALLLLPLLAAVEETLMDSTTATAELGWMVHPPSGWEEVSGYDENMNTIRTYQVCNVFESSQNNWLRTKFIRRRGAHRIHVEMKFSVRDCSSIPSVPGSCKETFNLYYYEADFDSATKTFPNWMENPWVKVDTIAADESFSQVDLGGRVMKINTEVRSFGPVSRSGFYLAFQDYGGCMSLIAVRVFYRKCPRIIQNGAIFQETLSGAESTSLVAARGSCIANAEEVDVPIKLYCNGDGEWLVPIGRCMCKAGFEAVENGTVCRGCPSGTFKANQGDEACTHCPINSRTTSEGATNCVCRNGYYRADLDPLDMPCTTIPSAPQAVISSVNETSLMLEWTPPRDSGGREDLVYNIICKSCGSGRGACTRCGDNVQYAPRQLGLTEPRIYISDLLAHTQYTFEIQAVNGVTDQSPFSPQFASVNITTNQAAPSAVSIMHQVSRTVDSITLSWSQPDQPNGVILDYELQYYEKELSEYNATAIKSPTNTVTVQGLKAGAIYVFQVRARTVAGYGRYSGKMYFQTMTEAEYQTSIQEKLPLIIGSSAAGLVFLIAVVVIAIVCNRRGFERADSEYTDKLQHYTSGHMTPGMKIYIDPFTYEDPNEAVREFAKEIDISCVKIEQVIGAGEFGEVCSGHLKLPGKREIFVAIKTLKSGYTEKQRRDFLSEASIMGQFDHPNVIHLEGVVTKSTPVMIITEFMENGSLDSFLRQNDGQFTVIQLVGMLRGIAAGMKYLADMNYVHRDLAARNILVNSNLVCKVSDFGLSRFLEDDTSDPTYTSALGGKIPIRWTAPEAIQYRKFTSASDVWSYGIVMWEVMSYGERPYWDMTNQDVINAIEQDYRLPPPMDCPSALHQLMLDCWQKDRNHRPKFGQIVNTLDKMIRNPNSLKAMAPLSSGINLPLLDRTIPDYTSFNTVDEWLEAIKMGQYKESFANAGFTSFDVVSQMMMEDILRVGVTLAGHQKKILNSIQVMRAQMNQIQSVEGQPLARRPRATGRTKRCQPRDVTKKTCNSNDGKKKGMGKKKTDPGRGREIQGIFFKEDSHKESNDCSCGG

[2] = biological target: T2, Ephrin type-B receptor 3 (Homo sapiens) (UniProt P54753); conditions: at 0.1 µM
T2 sequence (whole entry): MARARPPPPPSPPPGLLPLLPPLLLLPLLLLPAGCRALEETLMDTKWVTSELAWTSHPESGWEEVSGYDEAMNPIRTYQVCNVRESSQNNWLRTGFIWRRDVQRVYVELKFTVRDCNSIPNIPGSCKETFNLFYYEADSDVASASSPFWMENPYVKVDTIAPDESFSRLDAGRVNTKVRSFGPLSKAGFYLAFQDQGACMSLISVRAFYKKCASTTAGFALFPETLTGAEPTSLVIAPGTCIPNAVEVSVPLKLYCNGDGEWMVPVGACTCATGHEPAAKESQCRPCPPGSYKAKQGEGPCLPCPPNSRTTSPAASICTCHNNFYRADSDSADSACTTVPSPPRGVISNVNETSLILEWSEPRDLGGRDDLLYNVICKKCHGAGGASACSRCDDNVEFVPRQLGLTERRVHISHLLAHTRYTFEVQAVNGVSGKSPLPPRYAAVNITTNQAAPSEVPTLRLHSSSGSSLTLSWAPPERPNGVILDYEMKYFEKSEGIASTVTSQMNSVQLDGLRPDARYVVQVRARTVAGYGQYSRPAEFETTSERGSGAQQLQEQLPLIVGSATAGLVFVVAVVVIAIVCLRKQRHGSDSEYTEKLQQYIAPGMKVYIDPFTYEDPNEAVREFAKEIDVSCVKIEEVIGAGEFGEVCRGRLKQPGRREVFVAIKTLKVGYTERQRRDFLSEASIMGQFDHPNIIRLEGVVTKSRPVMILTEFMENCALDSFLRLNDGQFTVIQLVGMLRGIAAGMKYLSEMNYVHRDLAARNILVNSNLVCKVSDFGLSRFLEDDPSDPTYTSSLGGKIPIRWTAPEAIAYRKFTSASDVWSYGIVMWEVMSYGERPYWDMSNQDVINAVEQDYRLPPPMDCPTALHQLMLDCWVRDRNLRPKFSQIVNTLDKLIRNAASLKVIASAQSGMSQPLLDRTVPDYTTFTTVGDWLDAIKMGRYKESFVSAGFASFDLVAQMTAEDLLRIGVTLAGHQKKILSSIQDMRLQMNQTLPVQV

[3] = biological target: T2, Ephrin type-B receptor 3 (Homo sapiens); conditions: at 1 µM
[4] = biological target: T3, Ephrin type-B receptor 4 (Homo sapiens) (UniProt P54760); conditions: at 0.1 µM
T3 sequence (whole entry): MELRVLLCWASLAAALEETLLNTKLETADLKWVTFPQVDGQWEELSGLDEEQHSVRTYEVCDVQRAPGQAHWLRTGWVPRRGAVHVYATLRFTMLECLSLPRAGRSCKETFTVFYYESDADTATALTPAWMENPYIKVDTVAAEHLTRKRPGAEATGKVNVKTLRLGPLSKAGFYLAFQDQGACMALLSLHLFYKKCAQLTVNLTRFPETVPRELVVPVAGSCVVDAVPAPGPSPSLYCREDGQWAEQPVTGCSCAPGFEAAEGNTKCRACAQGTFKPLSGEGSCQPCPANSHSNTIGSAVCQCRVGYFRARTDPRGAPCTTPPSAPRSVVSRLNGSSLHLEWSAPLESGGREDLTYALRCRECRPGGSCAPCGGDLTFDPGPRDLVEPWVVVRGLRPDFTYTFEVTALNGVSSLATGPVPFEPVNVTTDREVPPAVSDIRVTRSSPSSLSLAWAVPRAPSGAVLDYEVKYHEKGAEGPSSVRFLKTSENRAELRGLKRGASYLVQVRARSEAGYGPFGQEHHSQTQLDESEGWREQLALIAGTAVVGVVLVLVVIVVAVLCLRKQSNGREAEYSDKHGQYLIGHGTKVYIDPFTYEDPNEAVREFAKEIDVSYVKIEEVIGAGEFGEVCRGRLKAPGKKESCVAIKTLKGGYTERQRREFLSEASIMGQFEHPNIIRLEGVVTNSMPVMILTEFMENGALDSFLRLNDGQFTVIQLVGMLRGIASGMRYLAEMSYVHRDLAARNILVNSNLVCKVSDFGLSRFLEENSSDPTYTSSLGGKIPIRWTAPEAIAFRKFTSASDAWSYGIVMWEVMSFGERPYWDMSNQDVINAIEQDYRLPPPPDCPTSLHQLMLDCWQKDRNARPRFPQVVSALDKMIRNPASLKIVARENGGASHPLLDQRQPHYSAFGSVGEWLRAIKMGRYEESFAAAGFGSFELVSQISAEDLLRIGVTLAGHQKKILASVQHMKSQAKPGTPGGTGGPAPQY

[5] = biological target: T3, Ephrin type-B receptor 4 (Homo sapiens); conditions: at 1 µM
[6] = biological target: Receptor tyrosine-protein kinase erbB-2 (Homo sapiens) (UniProt P04626); conditions: at 0.1 µM
[7] = biological target: Receptor tyrosine-protein kinase erbB-2 (Homo sapiens) (UniProt P04626); conditions: at 1 µM
[8] = biological target: Receptor tyrosine-protein kinase erbB-4 (Homo sapiens) (UniProt Q15303); conditions: at 0.1 µM
[9] = biological target: Receptor tyrosine-protein kinase erbB-4 (Homo sapiens) (UniProt Q15303); conditions: at 1 µM
[10] = biological target: Tyrosine-protein kinase Fer (Homo sapiens) (UniProt P16591); conditions: at 0.1 µM
[11] = biological target: Tyrosine-protein kinase Fer (Homo sapiens) (UniProt P16591); conditions: at 1 µM
[12] = biological target: Tyrosine-protein kinase Fes/Fps (Homo sapiens) (UniProt P07332); conditions: at 0.1 µM
[13] = biological target: Tyrosine-protein kinase Fes/Fps (Homo sapiens) (UniProt P07332); conditions: at 1 µM
[14] = biological target: Fibroblast growth factor receptor 1 (Homo sapiens) (UniProt P11362); conditions: at 0.1 µM
[15] = biological target: Fibroblast growth factor receptor 1 (Homo sapiens) (UniProt P11362); conditions: at 1 µM
[16] = biological target: Fibroblast growth factor receptor 2 (Homo sapiens) (UniProt P21802); conditions: at 0.1 µM
[17] = biological target: Fibroblast growth factor receptor 2 (Homo sapiens) (UniProt P21802); conditions: at 1 µM
[18] = biological target: Fibroblast growth factor receptor 3 (Homo sapiens) (UniProt P22607); conditions: at 0.1 µM
[19] = biological target: Fibroblast growth factor receptor 3 (Homo sapiens) (UniProt P22607); conditions: at 1 µM
[20] = biological target: Fibroblast growth factor receptor 4 (Homo sapiens) (UniProt P22455); conditions: at 0.1 µM;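 further: values are mean percent inhibition of FGFR4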
Chain of Fibroblast growth factor receptor 4 (Homo sapiens) (P22455 22-802 limits assumed): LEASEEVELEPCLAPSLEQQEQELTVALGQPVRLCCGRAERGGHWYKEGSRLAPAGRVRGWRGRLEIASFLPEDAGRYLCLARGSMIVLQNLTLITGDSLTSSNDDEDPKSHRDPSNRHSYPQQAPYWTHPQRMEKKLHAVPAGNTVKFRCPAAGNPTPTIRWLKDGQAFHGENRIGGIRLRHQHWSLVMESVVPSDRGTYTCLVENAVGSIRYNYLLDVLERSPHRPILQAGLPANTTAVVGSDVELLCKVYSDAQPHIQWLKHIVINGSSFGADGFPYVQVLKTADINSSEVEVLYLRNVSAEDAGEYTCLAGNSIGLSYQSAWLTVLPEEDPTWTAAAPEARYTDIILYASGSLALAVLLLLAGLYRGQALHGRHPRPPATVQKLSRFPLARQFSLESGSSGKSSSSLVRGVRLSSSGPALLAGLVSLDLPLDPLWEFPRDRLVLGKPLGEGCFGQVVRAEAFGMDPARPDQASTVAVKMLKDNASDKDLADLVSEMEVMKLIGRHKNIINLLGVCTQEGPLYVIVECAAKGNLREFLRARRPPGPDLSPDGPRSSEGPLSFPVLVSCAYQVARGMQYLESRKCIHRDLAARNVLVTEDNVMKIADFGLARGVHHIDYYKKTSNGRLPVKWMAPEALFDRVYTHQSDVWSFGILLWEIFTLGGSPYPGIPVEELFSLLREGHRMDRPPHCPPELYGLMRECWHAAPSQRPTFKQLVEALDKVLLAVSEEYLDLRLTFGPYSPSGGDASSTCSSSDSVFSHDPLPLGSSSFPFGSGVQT

Chain of Fibroblast growth factor receptor 2 (Homo sapiens) (P21802 22-821 limits assumed): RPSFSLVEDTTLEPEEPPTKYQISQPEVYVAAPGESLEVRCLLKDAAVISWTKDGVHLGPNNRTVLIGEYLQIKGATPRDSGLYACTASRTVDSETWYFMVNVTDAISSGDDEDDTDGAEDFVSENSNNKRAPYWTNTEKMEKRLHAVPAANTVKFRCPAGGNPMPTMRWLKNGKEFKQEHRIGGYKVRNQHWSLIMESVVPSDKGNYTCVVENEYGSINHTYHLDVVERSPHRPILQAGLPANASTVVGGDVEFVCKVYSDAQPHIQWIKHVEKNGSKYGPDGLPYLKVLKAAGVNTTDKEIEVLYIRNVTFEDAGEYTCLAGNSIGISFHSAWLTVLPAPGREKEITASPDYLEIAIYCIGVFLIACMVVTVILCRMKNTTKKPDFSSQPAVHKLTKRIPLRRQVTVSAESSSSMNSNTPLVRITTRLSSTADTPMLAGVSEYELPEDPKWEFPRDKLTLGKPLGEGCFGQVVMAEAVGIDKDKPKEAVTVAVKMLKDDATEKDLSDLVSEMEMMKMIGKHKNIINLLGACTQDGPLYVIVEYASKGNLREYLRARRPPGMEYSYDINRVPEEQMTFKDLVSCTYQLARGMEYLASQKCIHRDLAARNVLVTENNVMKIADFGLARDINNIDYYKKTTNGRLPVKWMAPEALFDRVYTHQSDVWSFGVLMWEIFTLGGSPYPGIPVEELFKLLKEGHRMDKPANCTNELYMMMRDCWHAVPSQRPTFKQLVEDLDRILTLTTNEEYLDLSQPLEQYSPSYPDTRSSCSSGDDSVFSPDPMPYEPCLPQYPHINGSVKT
Chain of Tyrosine-protein kinase Fes/Fps (Homo sapiens) (P07332 whole entry): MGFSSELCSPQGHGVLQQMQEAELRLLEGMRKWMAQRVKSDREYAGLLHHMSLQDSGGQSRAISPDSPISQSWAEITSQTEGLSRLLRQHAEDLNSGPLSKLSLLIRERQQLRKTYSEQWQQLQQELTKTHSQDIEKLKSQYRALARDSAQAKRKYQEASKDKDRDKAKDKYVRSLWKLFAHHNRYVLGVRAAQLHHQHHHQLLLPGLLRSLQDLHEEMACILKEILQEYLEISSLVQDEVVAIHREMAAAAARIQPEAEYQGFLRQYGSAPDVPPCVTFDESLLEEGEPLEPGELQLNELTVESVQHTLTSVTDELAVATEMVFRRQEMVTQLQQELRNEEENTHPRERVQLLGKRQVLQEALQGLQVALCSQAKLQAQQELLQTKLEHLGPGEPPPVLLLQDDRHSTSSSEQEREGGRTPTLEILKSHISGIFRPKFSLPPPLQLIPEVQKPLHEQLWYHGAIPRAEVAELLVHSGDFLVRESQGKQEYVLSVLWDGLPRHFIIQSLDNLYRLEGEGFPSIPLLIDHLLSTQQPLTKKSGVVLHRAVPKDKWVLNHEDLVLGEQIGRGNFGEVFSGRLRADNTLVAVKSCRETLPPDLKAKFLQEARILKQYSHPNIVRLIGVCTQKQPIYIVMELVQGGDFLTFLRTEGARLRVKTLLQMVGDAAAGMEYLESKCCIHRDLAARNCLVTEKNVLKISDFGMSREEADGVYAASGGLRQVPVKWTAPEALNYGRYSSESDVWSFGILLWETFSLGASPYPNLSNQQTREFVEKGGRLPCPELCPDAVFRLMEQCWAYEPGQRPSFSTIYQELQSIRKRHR
Chain of Receptor tyrosine-protein kinase erbB-2 (Homo sapiens) (P04626 whole entry): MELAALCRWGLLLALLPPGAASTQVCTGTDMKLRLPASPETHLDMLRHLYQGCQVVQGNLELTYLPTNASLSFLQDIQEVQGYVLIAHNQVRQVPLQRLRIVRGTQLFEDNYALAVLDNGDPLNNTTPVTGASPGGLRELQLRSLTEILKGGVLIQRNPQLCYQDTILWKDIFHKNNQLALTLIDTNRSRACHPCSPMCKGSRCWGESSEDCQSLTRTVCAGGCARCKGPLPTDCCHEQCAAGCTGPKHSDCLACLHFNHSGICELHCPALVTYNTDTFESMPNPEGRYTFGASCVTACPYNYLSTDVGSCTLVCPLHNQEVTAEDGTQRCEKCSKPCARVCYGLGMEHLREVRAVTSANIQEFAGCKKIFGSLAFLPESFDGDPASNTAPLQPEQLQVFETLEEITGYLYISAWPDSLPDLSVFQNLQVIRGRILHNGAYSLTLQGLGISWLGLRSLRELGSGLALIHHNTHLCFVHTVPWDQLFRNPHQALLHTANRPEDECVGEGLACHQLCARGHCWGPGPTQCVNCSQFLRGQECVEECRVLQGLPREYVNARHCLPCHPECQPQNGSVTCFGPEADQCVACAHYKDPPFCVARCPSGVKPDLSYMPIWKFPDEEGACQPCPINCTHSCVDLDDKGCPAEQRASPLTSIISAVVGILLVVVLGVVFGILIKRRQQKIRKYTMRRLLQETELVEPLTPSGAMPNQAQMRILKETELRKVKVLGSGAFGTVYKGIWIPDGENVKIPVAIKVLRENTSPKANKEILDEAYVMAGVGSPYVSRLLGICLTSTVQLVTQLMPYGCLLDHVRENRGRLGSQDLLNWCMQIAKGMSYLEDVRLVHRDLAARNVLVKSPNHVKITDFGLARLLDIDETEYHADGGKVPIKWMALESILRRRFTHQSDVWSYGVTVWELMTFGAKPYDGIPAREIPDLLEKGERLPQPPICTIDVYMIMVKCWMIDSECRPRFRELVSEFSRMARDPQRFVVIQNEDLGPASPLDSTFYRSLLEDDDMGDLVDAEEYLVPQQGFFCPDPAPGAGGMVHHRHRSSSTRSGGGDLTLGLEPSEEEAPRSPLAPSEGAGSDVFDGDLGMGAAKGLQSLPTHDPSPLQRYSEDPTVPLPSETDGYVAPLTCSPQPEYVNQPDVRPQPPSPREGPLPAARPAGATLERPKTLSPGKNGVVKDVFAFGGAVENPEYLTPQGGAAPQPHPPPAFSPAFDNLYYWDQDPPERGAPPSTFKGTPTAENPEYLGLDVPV
Chain of Fibroblast growth factor receptor 1 (Homo sapiens) (P11362 22-822 limits assumed): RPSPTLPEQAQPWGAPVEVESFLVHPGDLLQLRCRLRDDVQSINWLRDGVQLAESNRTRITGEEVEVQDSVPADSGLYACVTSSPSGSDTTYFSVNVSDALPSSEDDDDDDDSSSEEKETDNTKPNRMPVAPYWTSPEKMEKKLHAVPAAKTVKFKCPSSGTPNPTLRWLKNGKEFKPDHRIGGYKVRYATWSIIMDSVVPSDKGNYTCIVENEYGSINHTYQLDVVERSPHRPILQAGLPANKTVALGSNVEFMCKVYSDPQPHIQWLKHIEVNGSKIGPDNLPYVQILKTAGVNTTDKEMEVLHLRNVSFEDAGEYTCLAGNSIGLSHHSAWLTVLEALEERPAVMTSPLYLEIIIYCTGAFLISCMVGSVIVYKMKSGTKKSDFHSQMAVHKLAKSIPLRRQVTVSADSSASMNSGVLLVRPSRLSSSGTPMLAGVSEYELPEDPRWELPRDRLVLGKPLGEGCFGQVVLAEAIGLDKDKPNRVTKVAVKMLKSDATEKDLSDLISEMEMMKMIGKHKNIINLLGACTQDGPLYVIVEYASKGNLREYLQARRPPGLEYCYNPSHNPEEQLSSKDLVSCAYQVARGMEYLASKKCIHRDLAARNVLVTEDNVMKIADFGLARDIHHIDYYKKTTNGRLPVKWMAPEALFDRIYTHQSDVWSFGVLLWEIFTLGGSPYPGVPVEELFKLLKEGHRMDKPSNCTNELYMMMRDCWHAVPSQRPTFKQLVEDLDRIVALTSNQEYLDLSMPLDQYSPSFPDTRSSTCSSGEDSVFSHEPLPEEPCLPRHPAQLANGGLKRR

Row | Structure (SMILES) | inhibition [1] | inhibition [2] | inhibition [3] | inhibition [4] | inhibition [5] | inhibition [6] | inhibition [7] | inhibition [8] | inhibition [9] | inhibition [10] | inhibition [11] | inhibition [12] | inhibition [13] | inhibition [14] | inhibition [15] | inhibition [16] | inhibition [17] | inhibition [18] | inhibition [19] | inhibition [20]
1 | CN(C)C(=O)O[C@H]1CN[C@H](C#Cc2cc3ncnc(Nc4ccc(OCc5cccc(F)c5)c(Cl)c4)c3s2)C1 | 14.1% | 4.55% | 5.69% | 2.43% | 3.92% | 4% | 50.4% | 92.5% | 120% | 1.02% | -0.03% | 2.17% | 3.06% | 2.33% | 5.24% | 2.11% | 7.78% | 5.3% | 5.64% | 0.8%
2 | Nc1nccc(C#Cc2cncnc2Nc2ccc(OCc3cccc(F)c3)c(Cl)c2)n1 | 7.89% | 5.26% | 4.02% | 1.01% | 2.68% | -1.45% | -8.09% | 14.2% | 24.8% | 2.1% | 3.48% | 3.46% | 4.65% | 5.53% | 4.02% | 4.45% | 8.42% | 5.34% | 5.62% | 2.52%
3 | CCS(=O)(=O)c1ccc(OC)c(Nc2nccc(N(C)c3ccc4c(C)n[nH]c4c3)n2)c1 | 43.6% | 2.23% | 6.04% | 17.4% | 65.8% | 7.28% | 13.4% | 18.5% | 60.5% | 2.69% | 34.3% | 3.93% | 6.48% | 8.89% | 37.3% | 18.8% | 56.1% | 17.4% | 54.7% | -0.42%
4 | NS(=O)(=O)c1ccc(-c2cc3ccncc3cc2OCc2ccccc2)cc1 | 12.6% | 5.73% | 3.29% | 2.88% | 2.91% | 2.03% | 3.62% | 7.38% | 8.97% | 5.47% | 8.24% | 2.42% | 4.62% | 4.72% | 3.35% | 2.27% | 3.78% | 2.04% | 2.76% | -2.59%
5 | Cc1ccc2c(-c3ccnc(Nc4ccc5c(c4)OCCO5)n3)c(-c3ccc(C(F)(F)F)cc3)nn2n1 | 1.37% | -0.21% | 2.22% | -1.12% | 1.46% | 2.13% | 4.1% | 3.46% | 16.3% | 0.5% | -0.37% | 0.95% | 0.4% | 0.28% | 1.17% | -1.07% | 0.36% | -1.98% | 1% | 1.94%
6 | C[C@@H](Oc1cc(-n2cnc3ccc(OCC4CCN(C)CC4)cc32)sc1C(N)=O)c1ccccc1C(F)(F)F | -1.46% | -3.13% | -1.08% | -1.38% | 0.52% | -0.64% | 0.08% | -5.11% | -0.34% | -2.09% | 4.43% | -1.88% | -1.98% | -9.02% | 13% | -3.05% | 7.56% | -0.95% | 0.66% | 0.86%
